Most compounds without a hit are left out; they make up all but 9.9% or so of the library.
HPGD inh = HPGD (human) dehydrogenase inhibition | purified HPGD, NADH fluorescence kinetic, PGE2 substrate | Potency, µM, for inactives: at the highest dose activity change, negative = inhibition, usual class: inhibitors | 150,000 tested, 4.3% active; active = well fitted inhibition curve with a large enough effect, not every such curve was filed as active; inconclusive = small, poorly fitted or top-dose-only effect, or another doubt; inactive = no such curve, though single readings can be large or run the other way
Target sequence (P15428 whole entry, looked up): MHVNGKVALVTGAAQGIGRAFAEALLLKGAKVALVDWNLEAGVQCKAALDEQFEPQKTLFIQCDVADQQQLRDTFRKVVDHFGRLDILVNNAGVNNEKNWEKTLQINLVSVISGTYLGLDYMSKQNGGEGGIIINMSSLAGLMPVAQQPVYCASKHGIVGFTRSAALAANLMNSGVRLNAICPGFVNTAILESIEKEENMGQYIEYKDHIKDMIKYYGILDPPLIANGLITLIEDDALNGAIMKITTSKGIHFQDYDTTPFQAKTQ
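NADH formation kinetics: reaction with 30 uM PGE2 and 1 mM NAD+ (final), 20 nM enzyme, Tris-HCl pH 8 with Tween 20, after 15 min compound preincubation at room temperature. Fluorescence change, last versus first of five reads.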
ALDH1A1 inh = inhibitors of human aldehyde dehydrogenase 1A1; P00352; Purified ALDH1A1, NADH fluorescence, propionaldehyde substrate; Potency, µM (titrated, usually from 75.3 µM), for the others: at the top dose activity, negative = inhibition, actives largely listed as inhibitors; 220,000 tested, 7.3% active; AID 1030; active = well fitted inhibition curve with a large enough effect, not every such curve was filed as active; inconclusive = small, poorly fitted or top-dose-only effect, or another doubt; inactive = no such curve, though single readings can be large or run the other way;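 also: plate controls were no enzyme wells and a reference inhibitor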
KDM4E inh = blocks human JMJD2E demethylase activity | JMJD2E catalytic domain, FDH-coupled NADH fluorescence (FDH is formaldehyde dehydrogenase) | Potency, µM (titrated, usually from 57.1 µM), for the others: top-dose activity change, negative = inhibition, most hits filed as inhibitors | 230,000 tested, 1.6% active | AID 2147; active = well fitted inhibition curve with a large enough effect, not every such curve was filed as active; inconclusive = small, poorly fitted or top-dose-only effect, or another doubt; inactive = no such curve, though single readings can be large or run the other way;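 also: 0% = wells with enzyme and -100% = buffer wells without enzyme; nearly all actives have a fitted effect of over 50% in size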
Target sequence (B2RXH2 1-337 limits assumed): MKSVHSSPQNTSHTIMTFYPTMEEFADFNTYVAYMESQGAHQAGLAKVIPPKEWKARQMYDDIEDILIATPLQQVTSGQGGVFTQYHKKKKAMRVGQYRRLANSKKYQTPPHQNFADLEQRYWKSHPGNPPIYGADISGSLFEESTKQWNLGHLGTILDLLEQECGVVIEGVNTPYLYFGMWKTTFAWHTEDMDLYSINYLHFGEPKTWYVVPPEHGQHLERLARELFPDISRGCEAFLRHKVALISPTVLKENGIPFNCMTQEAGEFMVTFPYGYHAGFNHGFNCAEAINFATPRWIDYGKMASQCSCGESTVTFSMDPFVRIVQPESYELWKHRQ
Tau fluor cs = counter-screen for tau fibril formation inhibitors; tau K18 P301L Alexa594 fluorescence, heparin fibrillization; Potency, µM (series often up to 57.7 µM), for inactives: at the top dose activity change, negative = decrease; 280,000 tested, 0.93% active; AID 1463; also: nearly all actives have a fitted effect of over 55% in size
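Human K18 P301L tau (15 uM unlabeled plus 0.24 uM Alexa 594-labeled, final) in 100 mM sodium acetate pH 7 was mixed with compound and 20 uM heparin and incubated 6 hr at 37 C.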
Tau ThT inhib = blocks human tau fibril formation measured by thioflavin T. P10636. recombinant tau K18 P301L, heparin-induced fibrillization, ThT fluorescence. 270,000 tested, 2.1% active. Potency, µM (highest dose often 57.4 µM), without a hit: at the highest dose activity, negative = inhibition, most hits filed as inhibitors; also: nearly all actives have a fitted effect of over 55% in size
Target sequence (P10636 561-689 P618L limits assumed): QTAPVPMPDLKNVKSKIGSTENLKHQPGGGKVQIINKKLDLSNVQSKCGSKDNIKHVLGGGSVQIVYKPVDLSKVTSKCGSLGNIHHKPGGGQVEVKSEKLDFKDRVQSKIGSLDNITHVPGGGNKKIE
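Heparin-induced fibrillization of the P301L-mutant K18 repeat-domain fragment of human tau was followed by ThT binding in quantitative high-throughput format.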
Tau FP inhib = blocks human tau fibril formation measured by polarization. Potency, µM (top dose mostly 57.7 µM), for the others: at the top dose activity, negative = inhibition, hits mostly inhibitors. K18 P301L tau heparin fibrillization, Alexa594 FP, 6 h. P10636. AID 1468. 280,000 tested, 0.39% active; also: nearly all actives have a fitted effect of over 55% in size
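Heparin (20 uM) drove fibril formation of recombinant tau K18 P301L, 15 uM unlabeled with 0.24 uM Alexa 594 label, for 6 hr at 37 C in 100 mM sodium acetate pH 7. Fluorescence polarization (555/632 nm) read 1 hr after 30 uM ThT.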
An asterisk follows results filed as active; ? = inconclusive; . = no result shown; ! = not confirmed by another sample; [ ] = remark or other dose. Unless noted, calls follow the shape of the dose curve; as a rule, active = well fitted curve in the direction sought with a large enough effect; inconclusive = small, poorly fitted or top-dose-only effect, or another doubt; inactive = no such curve, though single readings can be large; an effect the other way counts as inactive or inconclusive. Unless noted, % is scaled to controls: 0 for no effect and ±100 for the full control effect; potency is read from the fitted curve at half-maximal effect.

SMILES | HPGD inh | ALDH1A1 inh | KDM4E inh | Tau fluor cs | Tau ThT inhib | Tau FP inhib
COc1ccccc1NC(=O)Cn1cc(S(=O)(=O)Cc2ccccc2)c2ccccc21 | . | . | . | ? | -16.3% | 3.6%
COC(=O)[C@H](Cc1ccccc1)NC(=O)O[C@@H]1C(=O)c2cc(OC)ccc2O[C@H]1c1cccc(OC)c1 | -19.6% | 20µM* | ? | -14.4% | -9.9% | -3.0%
CC1=Nc2ccccc2/C1=C/c1nc(-c2ccc(C)s2)oc1O | . | 2.0% | ? | 5.01µM*[quencher] | 2.82µM* | 4.2%
Cc1ccc(C2CC(=O)Nc3cc4c(cc32)OCCO4)cc1Br (stereo unspecified) | . | . | . | -8.7% | 0.5% | -2.2%
c1ccc(-c2cn3nc(-c4ccccc4)cnc3n2)cc1 | -11.2% | -10.8% | -1.2% | 3.1% | 4.4% | 11.5%
CCn1nc([N+](=O)[O-])c(C(C#N)c2nc3ccccc3n2C)c(Cl)c1=O (stereo unspecified) | -9.1% | 10.7% | -5.1% | ? | 11.2µM* | -1.0%
CC(=O)Oc1ccc(N2C(=O)C3C(C2=O)C(C(=O)c2ccc(Cl)cc2)N2CCCC32)cc1 (stereo unspecified) | . | . | ? | -16.1% | 35.5µM* | ?
Cc1ccc(NC(=S)N/N=C/c2ccc(Cl)c([N+](=O)[O-])c2)cc1 | -0.4% | 17.1% | 6.0% | -29.6% | -26.1% | -7.2%
CCCCCCCCCCCCC1CO1 (stereo unspecified) | -2.3% | 22.4% | . | . | . | .
CCOc1ccc(N2C(=O)CC(Sc3n[nH]c(-c4ccccc4)n3)C2=O)cc1 (stereo unspecified) | . | 0.447µM* | -20.8% | 0.7% | ? | -0.4%
Cc1ccc2ncc(C(=O)c3ccc(C)c(C)c3)c(S(=O)(=O)c3ccccc3)c2c1 | . | . | . | -9.7% | -4.0% | -6.5%
O=C(Nc1ccccc1C(=O)O)c1ccc(Cl)c(S(=O)(=O)N2CCOCC2)c1 | -18.2% | ? | 4.1% | -3.8% | -7.7% | -2.3%
COc1c(-c2coc3cc4c(cc3c2=O)CC(O)C(C)(C)O4)ccc2c1C=CC(C)(C)O2 (stereo unspecified) | 15.8µM* | ? | 4.1% | -14.8% | -14.8% | 10.1%
O=C(CN1CCOCC1)N1CCN(c2nnc(-c3ccccc3)c3ccccc23)CC1 | 2.2% | 12.6µM* | -1.8% | 3.9% | -4.1% | 5.4%
N#CC1=C(N)Oc2cc(N)ccc2C1c1ccc(F)cc1 (stereo unspecified) | -19.6% | -13.3% | ? | ? | ? | -3.2%
CCOC(=O)c1sc(N)c(C(=O)OCC)c1COC(=O)C1CC(=O)N(Cc2ccco2)C1 (stereo unspecified) | -20.9% | 20µM* | -6.4% | -11.0% | -12.4% | 2.6%
Cc1ccc(S(=O)(=O)c2nc(-c3ccco3)oc2NCC2CCCO2)cc1 (stereo unspecified) | -16.6% | 10µM* | ? | -5.5% | ? | -7.3%
O=C(O)COc1ccc2c(-c3ccccc3)cc(=O)oc2c1 | 17.8µM* | ? | -8.6% | -4.4% | -1.2% | 0.7%
O=C1C2C3C=CC(C3)C2C(=O)N1/N=C/c1cc(Br)cc([N+](=O)[O-])c1O (stereo unspecified) | -15.2% | ? | 4.5% | -14.6% | 7.94µM* | -2.1%
Cc1ccc(O)c(N=Nc2ccccc2)n1 | 22.4µM*! | ? | -5.7% | -14.3% | 17.8µM* | 8.0%
COc1cc(C2C(C#N)=C(N)Oc3cc(C)n(Cc4ccccn4)c(=O)c32)cc2c1OCO2 (stereo unspecified) | -24.8% | -0.6% | -0.3% | -11.4% | -2.5% | -5.9%
Brc1ccc(N/N=C(/N=Nc2nn[nH]n2)c2ccccc2)cc1 | . | 14.1µM* | 25.1µM* | 8.91µM*[quencher] | 4.47µM* | ?
CC1CCN(C(=O)CNS(=O)(=O)c2ccc(Br)s2)CC1 | -22.9% | 8.91µM* | 0.5% | -9.0% | -3.1% | 2.8%
c1cncc(CNc2ccc3c(c2)OCO3)c1 | -12.5% | 20µM* | ? | -22.4% | ? | 2.8%
O=C(COC(=O)c1ccccc1C(=O)c1ccc(Cl)c([N+](=O)[O-])c1)NC1CCCCCC1 | -17.1% | 14.1µM* | 8.9% | ? | ? | -5.9%
SMILES | HPGD inh | ALDH1A1 inh | KDM4E inh | Tau fluor cs | Tau ThT inhib | Tau FP inhib
COC(=O)c1ccc(SCC(=O)NC2CCCC2)c([N+](=O)[O-])c1 | 35.5µM* | 1.4% | -0.9% | -15.1% | -5.8% | -1.6%
Cc1ccc(S(=O)(=O)NCCSc2nnnn2-c2cc(C)ccc2C)cc1 | -4.8% | 0.891µM* | -7.3% | -19.3% | -1.6% | 9.5%
CC(=O)N1CCN(C(=O)CC2OC(=O)c3ccccc32)CC1 (stereo unspecified) | ? | 5.01µM* | -3.3% | -12.4% | ? | -3.8%
O=C(NCCN1CCOCC1)c1ccc2c(c1)N(Cc1cccc(F)c1)C(=O)c1ccccc1S2 | . | 28.2µM* | -4.1% | -23.8% | -7.9% | -3.9%
O=C(/C=C/c1ccc(S(=O)(=O)N2CCOCC2)cc1)NCc1ccc(Cl)cc1 | -7.4% | 12.1% | 4.5% | -11.0% | 2.1% | -5.8%
O=C(O)CC1CCCc2ccccc2C1O (stereo unspecified) | -5.6% | 5.1% | 6.3% | -9.0% | -5.5% | -6.6%
O=C(c1cnc(N2CCCCC2)c2ccccc12)N1CCN(c2ccc(F)cc2)CC1 | . | . | . | -15.4% | ? | 4.8%
Cn1cnnc1SC1c2cccc3cccc(c23)C1NS(=O)(=O)c1ccccc1 (stereo unspecified) | -13.7% | ? | -2.9% | 2.8% | 4.2% | 4.0%
CN(C)S(=O)(=O)c1cccc(C(=O)NCc2ccco2)c1 | -0.8% | ? | 7.1% | -0.9% | -8.3% | 1.2%
CC1(C)Cc2ccccc2C(/C(=N\Nc2cccc(Cl)c2)C(N)=O)=N1 | -9.3% | 3.5% | -6.9% | ? | 14.1µM* | 9.4%
COc1ccccc1-c1ccc(/C=C2/C=C(CC(C)C)OC2=O)o1 | ? | ? | ? | -26.8% | 8.91µM* | 2.8%
CCNc1nc(NCC)nc(N(C#N)CCOc2ccccc2)n1 | . | ? | -4.2% | -1.1% | 2.6% | 4.0%
O=C(Nc1ccc2oc(-c3ccccc3)nc2c1)c1ccco1 | ? | -3.9% | ? | -10.0% | -5.0% | -9.3%
COc1cc(CNn2nnnc2N)cc(Br)c1OCc1c(Cl)cccc1Cl | 15.8µM* | 1.7% | 0.2% | -29.2% | -10.5% | -0.3%
COCCCNC(=O)c1ccc2c(c1)nc(C)n2-c1cccc(C)c1 | . | . | . | 3.4% | 1.0% | 1.0%
OC(CNc1ccccc1)Cn1ccc2ccccc21 (stereo unspecified) | . | -15.1% | ? | -27.7% | -6.4% | 10.6%
CC(=O)Nc1ccc(S(=O)(=O)NCC(=O)NC(C)c2ccc(S(N)(=O)=O)cc2)cc1 (stereo unspecified) | . | . | -1.4% | 10.7% | 9.1% | 10.4%
COc1cc(/C=C2/C(=O)ON=C2c2ccccc2)ccc1O | 11.2µM* | ? | -1.8% | -0.5% | -2.5% | 12.6%
COc1ccc(OC)c(-c2cc(C(=O)Nc3cccc(Cl)c3C)no2)c1 | . | . | . | -27.0% | -6.3% | -18.0%
O=C(O)CSc1nc2ccccc2s1 | . | 13.7% | 2.3% | -12.6% | -12.2% | -7.3%
CC1=NN(c2ccccc2)C(=O)/C1=C/c1cccs1 | 31.6µM* | 14.1µM* | ? | -14.7% | ? | -4.8%
